Test results taken from PubChem BioAssay AID1220 (Sanford-Burnham Center for Chemical Genomics, 2008).
Among all 190,000 compounds or so, about 1,300 (0.68%) were called active. The sample as a whole holds a higher share of actives than the screen did. Unmarked numbers belong to inactive results. No stated cut-off is given here; in the data, active means inhibition above about 50%; inactive means the rest.

biological target: Mannose-6-phosphate isomerase (Homo sapiens) (UniProt P34949); experiment: human PMI inhibitors, high substrate, primary screen, biochemical, fluorescence intensity, high mannose 6-phosphate (AID 1220); conditions: recombinant PMI enzyme, coupled fluorescence intensity; at 20 µM; hits give high values
Sequence (P34949 whole entry, looked up): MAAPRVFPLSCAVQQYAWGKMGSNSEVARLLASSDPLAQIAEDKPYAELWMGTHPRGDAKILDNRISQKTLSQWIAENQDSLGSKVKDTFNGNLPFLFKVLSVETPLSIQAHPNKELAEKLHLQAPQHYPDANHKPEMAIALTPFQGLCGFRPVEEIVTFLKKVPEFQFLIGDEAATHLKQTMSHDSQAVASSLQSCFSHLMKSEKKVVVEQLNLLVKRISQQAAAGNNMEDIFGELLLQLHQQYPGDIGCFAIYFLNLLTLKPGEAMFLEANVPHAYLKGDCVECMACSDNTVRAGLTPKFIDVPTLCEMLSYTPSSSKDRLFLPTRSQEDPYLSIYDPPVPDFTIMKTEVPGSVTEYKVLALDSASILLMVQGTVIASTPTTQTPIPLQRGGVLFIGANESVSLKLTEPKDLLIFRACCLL

In the case of `COc1ccc2nc(SC)c(C#N)cc2c1`, the inhibition was 52.1% (active).
For `COc1ccc2nc(N3CCC(O)CC3)c(C#N)cc2c1`, the inhibition was 51.2% (active).
`O=c1[nH]ccc2c([N+](=O)[O-])cccc12` was tested, and the inhibition was 55.2% (active).
With `CCc1[nH]c(=O)[nH]c1C(C)S(=O)(=O)c1ccc(C)cc1` (centres undefined) the inhibition was 70.3% (active).
With `CN1CCN(CC(O)(c2ccc(Cl)cc2)c2ccc(Cl)cc2)CC1` the inhibition was 55.4% (active).
For `Oc1ccc(N2CCN(Cc3ccc(OCCCN4CCCCC4)cc3)CC2)cc1`, the inhibition was 58.4% (active).
For `CCOC(=O)c1cc2cc3ccccc3cc2[nH]1`, the inhibition was 53.2% (active).
In the case of `CCCC(=O)Nc1cc(OC)c(NC(=O)NC2CCCCC2)cc1OC`, the inhibition was 51.8% (active).
`C=CCOc1cc(OC)c(OC)c(OC)c1` was tested, and the inhibition was 54.8% (active).
`CC1(C)CC(=O)C(C=Nc2cccnc2/N=C/C2=C(O)CC(C)(C)CC2=O)=C(O)C1` was tested, and the inhibition was 58.8% (active).
In the case of `CCN(CC)c1ccc(N=Cc2cc(Br)ccc2O)cc1`, the inhibition was 63.1% (active).
With `CCN(CC)c1ccc(O)c(C=Nc2ccc(C)c(C)c2)c1` the inhibition was 57% (active).
With `COc1cc(OC)c2c(O)c3c(c(-c4c5c(c(O)c6c(OC)cc(OC)cc46)CO[C@@H](C)[C@H]5O)c2c1)[C@H](O)[C@H](C)OC3` the inhibition was 54.8% (active).
With `O=[N+]([O-])c1cc(-c2ccc(C(=S)N3CCOCC3)o2)ccc1Cl` the inhibition was 61% (active).
`COc1cc(C2CC(=O)N3CN(Cc4ccco4)CSC3=C2C#N)ccc1OCc1ccccc1` (centres undefined) was tested, and the inhibition was 74.4% (active).
With `CN1CSC2=C(C#N)C(c3cccc(OCc4ccccc4)c3)CC(=O)N2C1` (centres undefined) the inhibition was 59.9% (active).
With `COc1cc(C2CC(=O)N3CN(Cc4ccccc4)CSC3=C2C#N)ccc1OCc1ccccc1` (centres undefined) the inhibition was 66.3% (active).

In order of rising inhibition:
1. Cc1cc(=S)cc(C)n1CCO  -138%
2. COc1ccc2nc(SCC(C)=O)c(C#N)cc2c1  -92.4%
3. CCc1ccc(C2CC(=O)N3CN(c4ccccc4)CSC3=C2C#N)cc1 (centres undefined)  -47.1%
4. CC1CC2(CCCCC2)Nc2c1ccc1ccccc21 (centres undefined)  -36.7%
5. CCc1c(C(C)S(=O)(=O)c2ccc(C)cc2)[nH]c(=O)n1-c1ccc(C)cc1 (centres undefined)  -35.3%
6. COc1cc(OC)c2c(c1)C(=O)OC2  -32.4%
7. CCc1c(C(C)S(=O)(=O)c2ccc(C)cc2)[nH]c(=O)n1-c1ccc(OC(F)(F)F)cc1 (centres undefined)  -28.2%
8. COc1ccc(C2CC(=O)N3CN(c4ccc(C)c(Cl)c4)CSC3=C2C#N)cc1OC (centres undefined)  -27.1%
9. CC1(C)CC(=O)C(/C=N/c2ncccc2C(=O)O)=C(O)C1  -18.7%
10. CC1(N2CCOCC2)C(=O)c2ccccc2C1=O  -17.3%
11. C/C(=N\NS(=O)(=O)c1ccc(C)c([N+](=O)[O-])c1)c1ccc2c(c1)OCO2  -16.6%
12. O=c1[nH]cnc2c([N+](=O)[O-])cccc12  -12.2%
13. COc1cccc(C2CC(=O)N3CN(c4ccccc4F)CSC3=C2C#N)c1 (centres undefined)  -11.4%
14. C=CCn1c(SCC(=O)NC(=O)NC)nnc1C1CCCCC1  -11.2%
15. CCOC(=O)c1nc(C)n(-c2cc(OC)c(Cl)cc2Cl)n1  -10.2%
16. CCOC(=O)c1cc2cc(OC)ccc2[nH]1  -9.7%
17. NS(=O)(=O)c1ccc(CCNC(=O)NC2(C(F)(F)F)Oc3ccccc3O2)cc1  -9.2%
18. CCN1CCc2c(OCC(=O)N3CCC(C)CC3)cccc2C1=O  -8.8%
19. S=C(c1ccc(-c2ccc(Cl)c(Cl)c2)o1)N1CCOCC1  -7.4%
20. CCCC1=[N+](CC(C)=O)CCn2c(C)ccc21  -7.3%
21. Cc1ccc(/C=N/NC(=O)c2nnn(-c3nonc3N)c2CSc2ccc(Cl)cc2)cc1  -7%
22. CC1(C)CC(=O)C(/C=N/c2ccccn2)=C(O)C1  -6.9%
23. O=C(CCc1ccc(S(=O)(=O)N2CCOCC2)cc1)N/N=C/c1cccc(O)c1  -6.2%
24. Cc1cc2c(cc(C(=O)OCC(=O)NCc3ccco3)n2C)s1  -6.2%
25. CC(=O)c1cccc(NC(=O)/C(=C\c2cccnc2)NC(=O)c2ccco2)c1  -6.2%
26. COc1ccc2nc(N3CCCC3)c(C#N)cc2c1  -5.8%
27. COc1ccc2nc(N3CCC(C)CC3)c(C#N)cc2c1  -5.3%
28. Cc1ccc(-c2csc(/C(C#N)=C/Nc3ccccc3SC(F)(F)F)n2)cc1  -3.6%
29. O=C(NC1CCCCC1)c1ccc(NS(=O)(=O)c2cccc3cccnc23)cc1  -3.4%
30. COCCN(C(=O)CSc1nnc(-c2ccccc2F)n1C)c1c(N)n(Cc2ccccc2)c(=O)[nH]c1=O  -3.1%
31. CCOC(=O)CC1C(=O)NCCN1S(=O)(=O)c1ccccc1 (centres undefined)  -2.9%
32. COc1ccc(Cl)cc1NC(=O)NC1CCCCC1  -2.2%
33. COCc1cc(/C=N\NC(=O)COc2ccc(Cl)cc2)ccc1OC  -2%
34. Cc1cc(N2C(=O)CCC2=O)ccc1NC(=O)c1cccs1  -1.9%
35. CCN(CC)c1ccc2c(C)c(Cl)c(=O)oc2c1  -1.9%
36. CCN(CC(=O)NC1CCS(=O)(=O)C1)C(=O)/C=C/c1cccs1 (centres undefined)  -0.6%
37. COc1ccc(C2CC(=O)N3CN(c4ccccc4F)CSC3=C2C#N)cc1OC (centres undefined)  -0.4%
38. CCCN1C2CCCC1CC(NC(=O)c1ccccc1OCC)C2 (centres undefined)  0%
39. CN1CCN(C(=O)C2=C[C@H](C(C)(C)C)C[C@H](OCCCCO)O2)CC1  0.2%
40. O=C(CCC1COc2ccccc2O1)NCc1ccccc1 (centres undefined)  0.9%
41. COc1cccc(C2=NCCc3cc4c(cc32)OCO4)c1OC  1.3%
42. Cc1ccc2nc(SC(C(=O)c3ccccc3)c3ccccc3)nc(C)c2c1 (centres undefined)  1.4%
43. COc1cc(OC)c2c(c1)OC(c1ccc(OC)c(OC)c1)C(O)C2=O (centres undefined)  1.6%
44. CCCCC(=O)Nc1cc(OC)c(NC(=O)C2CCCCC2)cc1OC  2.5%
45. COc1ccccc1CC(=O)Nc1ccc(O)cc1C(=O)O  2.5%
46. CCOC(=O)C1(CCc2ccccc2)CCN(Cc2ccc(OC)cc2)CC1  3.3%
47. CN1CCN(CC(C)(C)NS(=O)(=O)c2ccc(Cl)cc2)CC1  3.4%
48. CCN(CC)c1ccc2ccc(=O)oc2c1  3.8%
49. COc1cccc(C(=O)NC(=S)Nc2ccc3oc(=O)ccc3c2)c1  4.1%
50. O=C(Cc1csc(N2CCOCC2)n1)N/N=C/c1ccc(Cl)cc1Cl  4.5%
51. CC(C)C(=O)N(Cc1ccc(F)cc1)Cc1nc2ccccc2c(=O)[nH]1  4.6%
52. COc1ccc(NC2=C(Cl)C(=O)N(CCc3ccccc3)C2=O)cc1  4.8%
53. CCC(=O)Nc1nc2c(s1)COc1ccccc1-2  6.3%
54. C=CCOc1ccc(/C(CC)=N/O)c(OC)c1  6.3%
55. CCC12CN3CC(CC)(CN(C1)C3c1ccccc1Cl)C2O (centres undefined)  6.4%
56. O=C(Cc1csc(N2CCOCC2)n1)N/N=C/c1cccc(O)c1  6.6%
57. COc1cc(OCC(N)=O)cc(OC)c1OC  7.1%
58. COc1ccc2c(c1O)-c1ccccc1CCN(C)C2  7.3%
59. CC(C)OC(=O)c1cc2ccccc2[nH]1  7.4%
60. COc1ccc(S(=O)(=O)N2CCCCC2)cc1NC(=S)Nc1cccc(Cl)c1C  7.7%
61. CN1CCc2ccccc2C1C1CCNCC1 (centres undefined)  8.3%
62. Cc1ccc(N=Cc2sccc2C)cc1C  8.8%
63. NS(=O)(=O)c1cccc(NC(=O)CN2CCN(Cc3ccc4c(c3)OCO4)CC2)c1  10%
64. NCC(O)(c1ccc(Cl)cc1)c1ccc(Cl)cc1  10.4%
65. O=C(CCc1ccc(S(=O)(=O)N2CCOCC2)cc1)N/N=C/c1ccc(F)cc1F  10.5%
66. CC1CCN(C(=O)CSc2nnc(CNc3ccc(F)cc3)n2Cc2ccco2)CC1  10.7%
67. CCCCC(=O)Nc1cc2nn(-c3ccc(OC)cc3)nc2cc1C  10.9%
68. COc1ccccc1NC(=O)c1ccccc1S(=O)(=O)c1ccccc1[N+](=O)[O-]  12.3%
69. Cc1ccc(O)c(NC(=O)c2noc3c2CCc2ccccc2-3)c1  13%
70. COC(=O)N/N=C/c1cc(Br)ccc1O  13.6%
71. Oc1ccc(Br)cc1C=Nc1ccc(Cl)cc1  13.7%
72. COC(=O)C1CCN(Cc2ccc(OCCCN3CCN(c4ccc([N+](=O)[O-])cc4)CC3)cc2)CC1  14%
73. CCSc1nc2ccc(OC)cc2cc1C#N  14.3%
74. CCCCOc1ccc(CN2CCCCC2)cc1  14.9%
75. CN1CCc2cc3c(c4c2[C@H]1[C@H](O)c1ccccc1-4)OCO3  16.9%
76. O=C(NCCN1CCN(c2ccccc2)CC1)C1(S(=O)(=O)c2ccc(Cl)cc2)CC1  18%
77. Cn1ccc2c([N+](=O)[O-])cccc2c1=O  23.6%
78. O=C(/C(=N/N=C/c1ccc(O)c(O)c1)c1ccccc1)c1ccccc1  24.9%
79. O=C(/C(=N/N=C/c1ccc(O)c(O)c1O)c1ccccc1)c1ccccc1  30.5%
80. COc1ccc(N=Cc2cc(Cl)ccc2O)cc1Cl  40.6%
81. O=[N+]([O-])c1cccc(-c2ccc(C(=S)N3CCOCC3)o2)c1  47%
82. N#CC1=C2SCN(Cc3ccccc3)CN2C(=O)CC1c1ccc2c(c1)OCO2 (centres undefined)  47.4%
